# Results: PubChem BioAssay (NCI)
# The panel holds about 83,000 compounds, 20% with a hit somewhere; the sample as a whole holds those more often.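 Interpretation: 100, growth as untreated; towards 0, rising growth inhibition; 0, no net growth; 0 to -100, cell death. Compounds scoring below 10 were considered active.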 Unmarked numbers belong to inactive results. Activity calls are given as the source filed them.
# Test system: MDA-MB-468 breast
# Assay: NCI-60 one-dose screen, 48 h (100 = growth as untreated, 0 = no growth, -100 = all killed)
# Details: 10 µM unless noted
row,Compound,growth
1,COc1ccc2c(c1)CCc1[nH]nc(-c3cc(OC)c(OC)c(OC)c3)c1-2,-4.62% (active)
2,CC(C)OC1OC(OC(C)C)C(OC(C)C)OC1OC(C)C (centres undefined),101%
3,CCOC(=O)CC(C#N)(CC(=O)OCC)C(=O)OCC,96.9%
4,O=C(CNCCO)Nc1ccc2ncnc(Nc3ccc(OCc4cccc(F)c4)c(Cl)c3)c2c1,-17.8% (active)
5,Cc1ccc(-n2cc(/C=C/C(=O)c3ccc(O)cc3)c(-c3ccc(S(C)(=O)=O)cc3)n2)cc1,93.8%
6,COc1ccc(/C=N/NC(=O)c2cccc3cc[nH]c23)cc1O,11.3%
7,COc1ccc2c(c1)C1=NN(C(=O)CO)[C@H](c3ccc(OC(F)(F)F)cc3)[C@@H]1CC2,117%
8,Cc1ccc(S(=O)(=O)N/N=C/C2(c3ccccc3)CC2)cc1,95.8%
9,CCOC(=O)/C(=C\c1ccc(-c2ccccc2)cc1)C(C)=O,95%
10,CCCCCCNC(=O)Oc1ccc(/C(=C(\C)c2ccc(Cl)cc2)c2ccc(OCCN3CCCCC3)cc2)cc1,25.1%
11,CCN1CCN(C(=O)[C@]23CC[C@@H](C)[C@H](C)[C@H]2C2=CC[C@@H]4[C@@]5(C)C/C(=C/c6cccc(OC)c6OC)C(=O)C(C)(C)[C@@H]5CC[C@@]4(C)[C@]2(C)CC3)CC1,16.4%
12,Cn1c(/C=C(\C#N)c2ccccc2)nc2c(N3CCOCC3)nc(Cl)nc21,-47.9% (active)
13,Cn1c(SC(C(=O)Nc2ccc(F)cc2)c2ccccc2)nc2ccccc2c1=O (centres undefined),99.6%
14,O=C(/C=C/c1c(Cl)nc2sccn12)c1nccs1,75.7%
15,COc1cc2nccc(Oc3ccc(NC(=O)C4(C(=O)Nc5ccc(F)cc5)CC4)cc3)c2cc1Oc1ccc(N)cn1,31.7%
16,CC(=O)/C(N=Nc1ccc(S(=O)(=O)c2ccc(N=N/C(C(C)=O)=C(/C)O)cc2)cc1)=C(\C)O,108%
17,CCN=c1cc2sc3cc(NCC)c(C)cc3nc-2cc1C,30.7%
18,COc1ccc(-c2[nH]c3ccc(OC)cc3c2C=C(C#N)C#N)cc1,-13.7% (active)
19,COc1ncnc2c1cnn2C,106%
20,Cc1ccnc2c1ccc1c(C)ccnc12,-17.8% (active)

row,Compound,growth
1,CCCCC(CC)CN=C(N)NC(N)=NCCCCCCN=C(N)NC(N)=NCC(CC)CCCC (centres undefined),-85.7% (active)
2,COc1cnc2c(c1)C(=O)c1c-2n(CCCNC(C)C)c(=O)c2cc([N+](=O)[O-])ccc12,-55.8% (active)
3,N#Cc1c2c(nc3n[nH]c(N)c13)CCCC2,93.6%
4,O=c1oc2ccc(Cl)cc2c(=O)n1-c1ccc(Cl)cc1F,2.01% (active)
5,CN(C)Cc1ccc(NC(=O)c2cncc(C#Cc3cnc(N)c4ncccc34)c2)cc1F,72.3%
6,CC(O)COc1ccc(-c2ccccc2)cc1 (centres undefined),102%
7,COc1ccc(C2CC(c3ccc(Cl)cc3)=NN2/C=C2\SC(=S)N(NC(=O)Cc3ccccc3Nc3c(Cl)cccc3Cl)C2=O)cc1 (centres undefined),75.2%
8,O=C1/C(=C/c2ccc([N+](=O)[O-])o2)Oc2ccc(Br)cc21,65.3%
9,Cc1ccc2oc(=O)cc(C3C(C#N)=C(N)Oc4c3ccc3ccccc43)c2c1 (centres undefined),63.8%
10,CCN(CC)c1ccc(/C=C\c2cc(C)c3cc(C)ccc3n2)cc1,1.26% (active)
11,Clc1ccc(-c2cnc3c(-c4ccnc(N5CCNCC5)c4)cnn3c2)cc1,16.3%
12,CCN1C(=O)N(CC)C2Nn3c(s/c(=C4\C(=O)Nc5ccccc54)c3=O)=NC21 (centres undefined),5.05% (active)
13,Cc1ccc(C(=O)NC2c3ccccc3Oc3ccccc32)cc1,41.8%
14,C/C(=N\OC(=O)Nc1ccccc1)c1ccccc1,83.2%
15,O=C1CCC(c2c(O)cc(O)c3c(=O)c(O)c(-c4ccc(O)c(O)c4)oc23)N1 (centres undefined),108%
16,O=c1nc2oc3ccc4ccccc4c3cc-2s1,-3.68% (active)
17,COc1ccc2c(c1)CC[C@@H]1[C@@H]2CC[C@]2(C)[C@@H](O)C(=O)C[C@@H]12,109%
18,O=c1[nH]c(-c2ccc(Cl)cc2)cn1-c1ccc(-n2cc(-c3ccc(Cl)cc3)[nH]c2=O)cc1,103%
19,Cc1cc(NCc2cc(Nc3ccnc4cc(Cl)ccc34)ccc2F)nc(N2CCCC2)n1,-35.4% (active)
